# Source: the supplement of paper PMC8728848
# Shown is part of a subset that was picked to be rich in the strongest signals.
# B1: Ecp6 (Cladosporium fulvum), B3VBK9 (protein)
# chain: MQSMILFAAALMGAAVNGFVLPRTDDPDCETKATDCGSTSNIKYTVVKGDTLTSIAKKFKSGICNIVSVNKLANPNLIELGATLIIPENCSNPDNKSCVSTPAEPTETCVPGLPGSYTIVSGDTLTNISQDFNITLDSLIAANTQIENPDAIDVGQIITVPVCPSSQCEAVGTYNIVAGDLFVDLAATYHTTIGQIKALNNNVNPSKLKVGQQIILPQDCKNVTTAVA
# Experiments:
# Assay in all cases: glycan array binding signal (z-score within array); higher = stronger binding
# Details in all cases: glycan notation: IUPAC condensed, linker removed
# [1] = biological target: Fuc(a1-2)Gal(b1-3)GalNAc(a1-3)[Fuc(a1-2)]Gal(b1-4)Glc
# Method in brief: (§1)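 The binding signal is a Z-score computed within each array. Data were drawn from 3228 arrays in the Consortium for Functional Glycomics database, restricted to those with a known protein sequence. Scores were averaged over arrays of the same protein sequence at different concentrations or buffers, and over linkers, and negative values can be taken as non-binding.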
# [2] = biological target: Fuc(a1-2)Gal(b1-3)GalNAc(a1-3)[Fuc(a1-2)]Gal(b1-4)GlcNAc
# Method in brief: as §1
# [3] = biological target: Fuc(a1-2)Gal(b1-3)GlcNAc(b1-2)Man(a1-3)[Fuc(a1-2)Gal(b1-3)GlcNAc(b1-2)Man(a1-6)]Man(b1-4)GlcNAc(b1-4)GlcNAc
# Method in brief: as §1
# [4] = biological target: Fuc(a1-2)Gal(b1-4)Glc6S
# Method in brief: as §1
# [5] = biological target: Fuc(a1-2)Gal(b1-4)GlcNAc(b1-3)Gal(b1-4)GlcNAc(b1-3)Gal(b1-4)GlcNAc
# Method in brief: as §1
# [6] = biological target: Fuc(a1-2)Gal(b1-4)[Fuc(a1-3)]GlcNAc
# Method in brief: as §1
# [7] = biological target: Fuc(a1-2)[Gal(a1-3)]Gal(b1-4)GlcNAc
# Method in brief: as §1
# [8] = biological target: Fuc(a1-2)[Gal(a1-3)]Gal(b1-4)[Fuc(a1-3)]GlcNAc
# Method in brief: as §1
# [9] = biological target: Fuc(a1-2)[GalNAc(b1-3)]Gal
# Method in brief: as §1
# [10] = biological target: Fuc(b1-3)GlcNAc
# Method in brief: as §1
# [11] = biological target: Gal(a1-3)Gal(b1-4)[Fuc(a1-3)]GlcNAc
# Method in brief: as §1
# [12] = biological target: Gal(a1-4)Gal(b1-3)GlcNAc(b1-2)Man(a1-3)[Gal(a1-4)Gal(b1-3)GlcNAc(b1-2)Man(a1-6)]Man(b1-4)GlcNAc(b1-4)GlcNAc
# Method in brief: as §1
# [13] = biological target: Gal(a1-4)GlcNAc
# Method in brief: as §1
# [14] = biological target: Gal(b1-3)GalNAc(b1-3)Gal(a1-4)Gal(b1-4)Glc
# Method in brief: as §1
# [15] = biological target: Gal(b1-3)GlcNAc(b1-3)Gal(b1-4)Glc
# Method in brief: as §1
# [16] = biological target: Gal(b1-3)GlcNAc(b1-3)Gal(b1-4)GlcNAc(b1-6)[Gal(b1-3)GlcNAc(b1-3)]Gal(b1-4)Glc
# Method in brief: as §1
# [17] = biological target: Gal(b1-3)GlcNAc(b1-3)GalNAc
# Method in brief: as §1
# [18] = biological target: Gal(b1-3)[Fuc(a1-4)]GlcNAc(b1-2)Man(a1-3)[Gal(b1-3)[Fuc(a1-4)]GlcNAc(b1-2)Man(a1-6)]Man(b1-4)GlcNAc(b1-4)GlcNAc
# Method in brief: as §1
# [19] = biological target: Gal(b1-4)GlcNAc(b1-3)Gal(b1-4)[Fuc(a1-3)]GlcNAc(b1-3)Gal(b1-4)[Fuc(a1-3)]GlcNAc
# Method in brief: as §1
# [20] = biological target: Gal(b1-4)GlcNAc(b1-3)[GlcNAc(b1-6)]Gal(b1-4)GlcNAc
# Method in brief: as §1
# [21] = biological target: Gal3S(b1-3)[Fuc(a1-4)]GlcNAc
# Method in brief: as §1
# [22] = biological target: Gal3S(b1-4)Glc
# Method in brief: as §1
# [23] = biological target: Gal3S(b1-4)[Fuc(a1-3)]Glc
# Method in brief: as §1
# [24] = biological target: GlcA(b1-3)Gal
# Method in brief: as §1
# [25] = biological target: GlcNAc(a1-4)Gal(b1-4)GlcNAc(b1-3)Gal(b1-4)GlcNAc
# Method in brief: as §1
# [26] = biological target: GlcNAc(a1-4)Gal(b1-4)GlcNAc(b1-3)Gal(b1-4)[Fuc(a1-3)]GlcNAc(b1-3)Gal(b1-4)[Fuc(a1-3)]GlcNAc
# Method in brief: as §1
# [27] = biological target: GlcNAc(b1-3)Gal(b1-4)Glc
# Method in brief: as §1
# [28] = biological target: GlcNAc(b1-3)Gal(b1-4)GlcNAc
# Method in brief: as §1
# [29] = biological target: GlcNAc(b1-3)Gal(b1-4)GlcNAc(b1-3)Gal(b1-4)GlcNAc
# Method in brief: as §1
# [30] = biological target: GlcNAc(b1-4)GlcNAc(b1-4)GlcNAc
# Method in brief: as §1
# [31] = biological target: GlcNAc(b1-4)GlcNAc(b1-4)GlcNAc(b1-4)GlcNAc(b1-4)GlcNAc
# Method in brief: as §1
# [32] = biological target: GlcNAc(b1-4)GlcNAc(b1-4)GlcNAc(b1-4)GlcNAc(b1-4)GlcNAc(b1-4)GlcNAc
# Method in brief: as §1
# [33] = biological target: GlcNAc(b1-4)[GlcNAc(b1-6)]GalNAc
# Method in brief: as §1
# [34] = biological target: Man(a1-3)[Man(a1-6)]Man(b1-4)GlcNAc(b1-4)GlcNAc
# Method in brief: as §1
# [35] = biological target: Neu5Ac(a2-3)Gal(b1-3)GalNAc
# Method in brief: as §1
# [36] = biological target: Neu5Ac(a2-3)Gal(b1-4)[Fuc(a1-3)]GlcNAc
# Method in brief: as §1
# [37] = biological target: Neu5Ac(a2-3)Gal(b1-4)[Fuc(a1-3)]GlcNAc(b1-3)GalNAc
# Method in brief: as §1
# [38] = biological target: Neu5Ac(a2-3)Gal6S(b1-4)[Fuc(a1-3)]GlcNAc
# Method in brief: as §1
# [39] = biological target: Neu5Ac(a2-3)GalNAc(b1-4)GlcNAc
# Method in brief: as §1
# [40] = biological target: Neu5Ac(a2-6)Gal(b1-4)Glc
# Method in brief: as §1
# [41] = biological target: Neu5Ac(a2-6)GalNAc(b1-4)GlcNAc
# Method in brief: as §1
binder,measurement,setting,value
B1,glycan array binding signal (z-score),[1],-0.099
same,glycan array binding signal (z-score),[2],-0.099
same,glycan array binding signal (z-score),[3],-0.096
same,glycan array binding signal (z-score),[4],-0.062
same,glycan array binding signal (z-score),[5],-0.082
same,glycan array binding signal (z-score),[6],-0.078
same,glycan array binding signal (z-score),[7],-0.078
same,glycan array binding signal (z-score),[8],-0.021
same,glycan array binding signal (z-score),[9],-0.077
same,glycan array binding signal (z-score),[10],-0.083
same,glycan array binding signal (z-score),[11],-0.102
same,glycan array binding signal (z-score),[12],-0.099
same,glycan array binding signal (z-score),[13],-0.102
same,glycan array binding signal (z-score),[14],-0.064
same,glycan array binding signal (z-score),[15],-0.076
same,glycan array binding signal (z-score),[16],-0.107
same,glycan array binding signal (z-score),[17],-0.089
same,glycan array binding signal (z-score),[18],-0.039
same,glycan array binding signal (z-score),[19],-0.036
same,glycan array binding signal (z-score),[20],-0.096
same,glycan array binding signal (z-score),[21],-0.074
same,glycan array binding signal (z-score),[22],-0.098
same,glycan array binding signal (z-score),[23],-0.084
same,glycan array binding signal (z-score),[24],-0.089
same,glycan array binding signal (z-score),[25],-0.091
same,glycan array binding signal (z-score),[26],-0.002
same,glycan array binding signal (z-score),[27],-0.094
same,glycan array binding signal (z-score),[28],-0.1
same,glycan array binding signal (z-score),[29],-0.075
same,glycan array binding signal (z-score),[30],10.3
same,glycan array binding signal (z-score),[31],13
same,glycan array binding signal (z-score),[32],10.7
same,glycan array binding signal (z-score),[33],-0.103
same,glycan array binding signal (z-score),[34],-0.085
same,glycan array binding signal (z-score),[35],-0.099
same,glycan array binding signal (z-score),[36],-0.099
same,glycan array binding signal (z-score),[37],-0.004
same,glycan array binding signal (z-score),[38],-0.073
same,glycan array binding signal (z-score),[39],-0.052
same,glycan array binding signal (z-score),[40],-0.096
same,glycan array binding signal (z-score),[41],-0.063
